This note sets out measurements from PubChem BioAssay AID936 (University of Pittsburgh Molecular Library Screening Center, 2007).

Values without a mark were called inactive. How the calls were made is not given here. A value given as a limit tells only on which side of the number the result lay.

The experiment is described as follows: redox cycling hydrogen peroxide generation, dose response, artefact control for Plk1 PBD inhibitor project, biochemical, 1 mM DTT (AID 936). The conditions noted are these: Redox cycling H2O2 generation, cell-free.
In the case of `O=C(O)COc1ccc(Br)cc1/C=N/O`, the EC50 is over 50 µM. Regarding `CCC(Sc1nc2n[nH]c(C)c2c(=N)n1-c1cccc(Cl)c1)C(=O)NCCOC` (stereo not drawn), the EC50 is over 50 µM. The value for `O=C1C(C2=C(O)c3ccccc3C2=O)=Nc2ccccc21` was over 50 µM.

For orientation: EC50 means the concentration at which the effect is half-maximal.
